# Data taken from the supplement of paper PMC12282887.
# ± gives the standard deviation of the averaged measurements.
# Key:
# Assay in all cases: promoter activity interaction Z-score (Lux/OD deviation from empty-vector control); higher = stronger promoter induction by the compound
# [1] = system: E. coli BW25113 acrABp lux reporter
# In short: (§1)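 Four 1:2 dilutions of each compound were tested in biological duplicates on E. coli BW25113 carrying low-copy luxCDABE promoter reporters, either wild type or deleted for one of three genes. Cultures of 40 µl LB Lennox in 384-well plates were kept at 37°C and read for OD600 and luminescence every 30 min for 12 h. Integration windows were 0–8 h for wild type and 1–9 h for deletion strains, and wells under 10% of the median growth value were discarded. The score is a Z-transformed residual of growth-normalised luminescence relative to a control fit.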
# [2] = system: E. coli BW25113 micFp lux reporter
# In short: as §1
# [3] = system: E. coli BW25113 ompFp lux reporter
# In short: as §1
# [4] = system: E. coli BW25113 robp lux reporter
# In short: as §1
# [5] = system: E. coli BW25113 soxSp lux reporter
# In short: as §1
# [6] = system: E. coli BW25113 tolCp lux reporter
# In short: as §1
# [7] = 18.9 µg/ml, genetic background: wild type
# [8] = 18.9 µg/ml, genetic background: ΔmarA
# [9] = 18.9 µg/ml, genetic background: Δrob
# [10] = 18.9 µg/ml, genetic background: ΔsoxS
# [11] = 37.8 µg/ml, genetic background: wild type
# [12] = 37.8 µg/ml, genetic background: ΔmarA
# [13] = 37.8 µg/ml, genetic background: Δrob
# [14] = 37.8 µg/ml, genetic background: ΔsoxS
# [15] = 75.6 µg/ml, genetic background: wild type
# [16] = 75.6 µg/ml, genetic background: ΔmarA
# [17] = 75.6 µg/ml, genetic background: Δrob
# [18] = 75.6 µg/ml, genetic background: ΔsoxS
# [19] = 151.1 µg/ml, genetic background: wild type
# [20] = 151.1 µg/ml, genetic background: ΔmarA
# [21] = 151.1 µg/ml, genetic background: Δrob
# [22] = 151.1 µg/ml, genetic background: ΔsoxS
compound,measurement,setting,value
O=c1c(O)c(-c2ccc(O)c(O)c2)oc2cc(O)cc(O)c12 [Quercetin],promoter activity interaction Z-score,[1]; [7],0.0407 ± 0.033
same,promoter activity interaction Z-score,[1]; [8],0.285 ± 0.58
same,promoter activity interaction Z-score,[1]; [9],0.143 ± 0.3
same,promoter activity interaction Z-score,[1]; [10],-0.34 ± 0.38
same,promoter activity interaction Z-score,[1]; [11],-0.233 ± 0.072
same,promoter activity interaction Z-score,[1]; [12],-0.0432 ± 0.69
same,promoter activity interaction Z-score,[1]; [13],0.164 ± 0.29
same,promoter activity interaction Z-score,[1]; [14],-0.184 ± 0.31
same,promoter activity interaction Z-score,[1]; [15],0.12 ± 0.43
same,promoter activity interaction Z-score,[1]; [16],-0.0185 ± 1.1
same,promoter activity interaction Z-score,[1]; [17],0.926 ± 1.1
same,promoter activity interaction Z-score,[1]; [18],-0.604 ± 0.62
same,promoter activity interaction Z-score,[1]; [19],-0.353 ± 0.089
same,promoter activity interaction Z-score,[1]; [20],0.59 ± 0.8
same,promoter activity interaction Z-score,[1]; [21],-0.142 ± 0.23
same,promoter activity interaction Z-score,[1]; [22],-0.9 ± 0.8
same,promoter activity interaction Z-score,[2]; [7],-0.288 ± 0.045
same,promoter activity interaction Z-score,[2]; [8],-0.0462 ± 0.033
same,promoter activity interaction Z-score,[2]; [9],-0.011 ± 0.074
same,promoter activity interaction Z-score,[2]; [10],-0.324 ± 0.11
same,promoter activity interaction Z-score,[2]; [11],-0.188 ± 0.12
same,promoter activity interaction Z-score,[2]; [12],0.0255 ± 0.15
same,promoter activity interaction Z-score,[2]; [13],-0.0437 ± 0.18
same,promoter activity interaction Z-score,[2]; [14],0.101 ± 0.056
same,promoter activity interaction Z-score,[2]; [15],-0.0961 ± 0.062
same,promoter activity interaction Z-score,[2]; [16],0.0844 ± 0.079
same,promoter activity interaction Z-score,[2]; [17],-0.0403 ± 0.11
same,promoter activity interaction Z-score,[2]; [18],-0.101 ± 0.085
same,promoter activity interaction Z-score,[2]; [19],0.0699 ± 0.42
same,promoter activity interaction Z-score,[2]; [20],0.224 ± 0.17
same,promoter activity interaction Z-score,[2]; [21],0.00151 ± 0.41
same,promoter activity interaction Z-score,[2]; [22],-0.0142 ± 0.042
same,promoter activity interaction Z-score,[3]; [7],0.228 ± 0.3
same,promoter activity interaction Z-score,[3]; [8],-0.0494 ± 0.2
same,promoter activity interaction Z-score,[3]; [9],-0.0408 ± 0.12
same,promoter activity interaction Z-score,[3]; [10],-0.358 ± 0.37
same,promoter activity interaction Z-score,[3]; [11],5.13 ± 7
same,promoter activity interaction Z-score,[3]; [12],0.88 ± 1.6
same,promoter activity interaction Z-score,[3]; [13],1.304 ± 0.013
same,promoter activity interaction Z-score,[3]; [14],0.531 ± 0.91
same,promoter activity interaction Z-score,[3]; [15],0.467 ± 1.2
same,promoter activity interaction Z-score,[3]; [16],0.186 ± 0.5
same,promoter activity interaction Z-score,[3]; [17],0.616 ± 1.3
same,promoter activity interaction Z-score,[3]; [18],-0.383 ± 0.54
same,promoter activity interaction Z-score,[3]; [19],0.00251 ± 0.91
same,promoter activity interaction Z-score,[3]; [20],0.373 ± 2.1
same,promoter activity interaction Z-score,[3]; [21],1.79 ± 0.024
same,promoter activity interaction Z-score,[3]; [22],-0.395 ± 0.84
same,promoter activity interaction Z-score,[4]; [7],0.802 ± 0.18
same,promoter activity interaction Z-score,[4]; [8],0.257 ± 0.52
same,promoter activity interaction Z-score,[4]; [9],0.102 ± 0.22
same,promoter activity interaction Z-score,[4]; [10],0.13 ± 0.66
same,promoter activity interaction Z-score,[4]; [11],0.9459 ± 0.004
same,promoter activity interaction Z-score,[4]; [12],0.813 ± 0.4
same,promoter activity interaction Z-score,[4]; [13],0.818 ± 0.073
same,promoter activity interaction Z-score,[4]; [14],1.68 ± 0.85
same,promoter activity interaction Z-score,[4]; [15],0.907 ± 0.8
same,promoter activity interaction Z-score,[4]; [16],0.794 ± 0.53
same,promoter activity interaction Z-score,[4]; [17],0.226 ± 0.59
same,promoter activity interaction Z-score,[4]; [18],-0.114 ± 0.062
same,promoter activity interaction Z-score,[4]; [19],0.549 ± 0.61
same,promoter activity interaction Z-score,[4]; [20],0.417 ± 0.21
same,promoter activity interaction Z-score,[4]; [21],0.359 ± 0.075
same,promoter activity interaction Z-score,[4]; [22],0.712 ± 1.1
same,promoter activity interaction Z-score,[5]; [7],-0.413 ± 0.13
same,promoter activity interaction Z-score,[5]; [8],-0.385 ± 0.18
same,promoter activity interaction Z-score,[5]; [9],-0.267 ± 0.1
same,promoter activity interaction Z-score,[5]; [10],-0.281 ± 0.57
same,promoter activity interaction Z-score,[5]; [11],-0.368 ± 0.13
same,promoter activity interaction Z-score,[5]; [12],-0.526 ± 0.069
same,promoter activity interaction Z-score,[5]; [13],-0.179 ± 0.028
same,promoter activity interaction Z-score,[5]; [14],-0.0207 ± 0.51
same,promoter activity interaction Z-score,[5]; [15],-0.595 ± 0.016
same,promoter activity interaction Z-score,[5]; [16],-0.528 ± 0.057
same,promoter activity interaction Z-score,[5]; [17],-0.375 ± 0.034
same,promoter activity interaction Z-score,[5]; [18],-0.161 ± 0.89
same,promoter activity interaction Z-score,[5]; [19],-0.715 ± 0.13
same,promoter activity interaction Z-score,[5]; [20],-0.513 ± 0.048
same,promoter activity interaction Z-score,[5]; [21],-0.414 ± 0.054
same,promoter activity interaction Z-score,[5]; [22],-0.567 ± 1
same,promoter activity interaction Z-score,[6]; [7],-0.038 ± 0.65
same,promoter activity interaction Z-score,[6]; [8],-0.0776 ± 0.32
same,promoter activity interaction Z-score,[6]; [9],-0.506 ± 0.62
same,promoter activity interaction Z-score,[6]; [10],-0.651 ± 0.26
same,promoter activity interaction Z-score,[6]; [11],0.105 ± 0.049
same,promoter activity interaction Z-score,[6]; [12],0.271 ± 0.14
same,promoter activity interaction Z-score,[6]; [13],0.0838 ± 0.44
same,promoter activity interaction Z-score,[6]; [14],0.0451 ± 1.2
same,promoter activity interaction Z-score,[6]; [15],0.492 ± 0.9
same,promoter activity interaction Z-score,[6]; [16],0.253 ± 0.53
same,promoter activity interaction Z-score,[6]; [17],0.773 ± 0.82
same,promoter activity interaction Z-score,[6]; [18],-0.519 ± 0.18
same,promoter activity interaction Z-score,[6]; [19],0.00965 ± 1
same,promoter activity interaction Z-score,[6]; [20],0.125 ± 0.38
same,promoter activity interaction Z-score,[6]; [21],0.962 ± 1.8
same,promoter activity interaction Z-score,[6]; [22],-0.462 ± 0.4
